High-throughput results deposited in PubChem by National Center for Advancing Translational Sciences (NCATS).
Sampled rows, rich in hits. Any-hit rate of the full collection: about 3.2%.
Vaccinia Venus = qHTS for Stage-Specific Inhibitors of Vaccinia Orthopoxvirus: Venus Reporter Primary qHTS | 330,000 compounds, 0.46% hits | Potency, µM (highest dose often 36.5 µM), actives largely listed as inhibitors | AID 720580, 2013 | Vaccinia virus Venus reporter expression, fluorescence; calls by dose curve; tested in A549 cells; further: nearly all actives have a fitted effect of over 30% in size
Vaccinia mCherry = qHTS for Stage-Specific Inhibitors of Vaccinia Orthopoxvirus: mCherry Reporter Primary qHTS | AID 720579, 2013 | Vaccinia virus mCherry reporter infection, fluorescence | Potency, µM (highest dose often 36.5 µM), hits mostly inhibitors | 310,000 compounds, 0.63% hits; calls by dose curve; tested in A549 cells; further: nearly all actives have a fitted effect of over 35% in size
FMDV antiviral = High Throughput Screening for Foot and Mouth Disease Virus Antivirals. FMDV antiviral cell-based qHTS. Potency, µM (top dose mostly 57.9 µM), actives largely listed as inhibitors. 410,000 compounds, 1.2% hits. AID 1159524, 2015; calls by dose curve; tested in HEK293T cells; further: read-out not given here; nearly all actives have a fitted effect of over 45% in size
LASV entry inh = qHTS for Inhibitors of binding or entry into cells for Lassa Virus | 300,000 compounds, 1.2% hits | AID 540256, 2011 | Potency, µM (top dose mostly 37.9 µM), most hits filed as inhibitors | Lassa virus pseudotype entry inhibition, cell reporter; calls by dose curve; tested in HEK293 cells; further: nearly all actives have a fitted effect of over 50% in size
Marburg entry inh = qHTS for inhibitors of binding or entry into cells for Marburg Virus | Marburg virus pseudotyped entry inhibition, cell reporter | Potency, µM (doses to about 37.8 µM), usual class: inhibitors | 300,000 compounds, 1.8% hits | AID 540276, 2011; calls by dose curve; tested in HEK293 cells
Numbers stand for hits; i = inactive; ? = inconclusive; nt = no result given.

SMILES	Vaccinia Venus	Vaccinia mCherry	FMDV antiviral	LASV entry inh	Marburg entry inh
CC[N+]1(CC(=O)c2cccs2)CCCCC1	i	i	nt	nt	nt
Clc1ccc(-n2nnnc2Sc2ncnc3sccc23)cc1	i	nt	40µM	?	?
COc1ccc([C@@H]2Sc3ccccc3N(CCN(C)C)C(=O)[C@@H]2OC(C)=O)cc1	i	i	i	2.3µM	?
COc1ccc(NC(=O)c2ccccc2OCc2ccc(F)cc2)c(OC)c1	i	i	i	nt	i
COc1ccc2sc(N(CCCN(C)C)C(=O)c3ccc(S(=O)(=O)N4CCCC4)cc3)nc2c1	i	i	i	i	i
CC(C)c1c(C(=O)NCC(C)(C)N2CCOCC2)cnn1-c1nccc(-c2cccs2)n1	i	i	i	nt	nt
N#CCc1ccc(NC(=O)/C=C/c2ccc([N+](=O)[O-])o2)cc1	?	7.08µM	?	7.94µM	?
COC(=O)C1=C(C)N(CCC(C)O[Si](C)(C)C(C)(C)C)C(=O)N(C(C)=O)C1c1ccccc1 (configuration not stated)	nt	nt	nt	nt	i
CN(C)S(=O)(=O)c1ccc(C(=O)Nc2cc(S(=O)(=O)Nc3ccccc3Cl)ccc2N2CCCCC2)cc1	i	i	i	5.2µM	i
CS(=O)(=O)c1ncc(Cl)c(C(=O)Nc2ccc(N3CCOCC3)cc2)n1	i	i	nt	?	?
C[C@@H](NCCCn1cnc2c(OCc3ccccc3)ncnc21)c1cccc2ccccc12	?	?	i	nt	nt
S=C(Nc1ccccc1)Nc1ccc(OCc2ccc(Cl)cc2Cl)cc1	nt	nt	0.32µM	?	?
Fc1ccc(-c2nc(-c3cccs3)[nH]c2-c2ccc(F)cc2)cc1	?	?	28µM	?	?
N#CC1(C#N)CC(C=O)=C(N)C1(C#N)CC(=O)C12CC3CC(CC(C3)C1)C2 (configuration not stated)	i	i	22µM	?	?
CCCCCN(CCCCC)c1ccc(/C=C/c2ccnc3ccccc23)cc1	i	i	nt	nt	nt
O=C(CNc1cccc(S(=O)(=O)N2CCOCC2)c1)Nc1ccc(C(F)(F)F)cc1	i	i	32µM	i	?
COc1ccc(CC2(C)OC(c3ccc(C)cc3)=NN2C(C)=O)cc1 (configuration not stated)	i	i	i	?	i
CCC(=O)NCc1nc(-c2cccc(NC(=O)c3ccc(C)s3)c2)oc1C	i	i	i	nt	nt
CCOC(=O)CCN1C(=O)[C@H]2[C@H]3[C@H](O)[C@H](O)C/C(=N\NC(=O)OCc4ccc(OC)cc4)[C@@H]3CC[C@H]2C1=O	nt	nt	nt	nt	i
CCN(CC)CCN(Cc1cc2ccc(C)cc2[nH]c1=O)C(=S)Nc1ccccc1C(=O)OC	?	?	i	?	2µM
CCOc1ccc2nc(C)cc(Nc3cccc([N+](=O)[O-])c3)c2c1	?	11µM	i	?	?
CN1CCN(CCOC2c3ccccc3CSc3ccc(Cl)cc32)CC1 (configuration not stated)	?	?	i	20.6µM	?
O=C(Nc1ccc(-c2csc(Nc3ccc(Cl)cc3)n2)cc1)c1cccc(C(F)(F)F)c1	?	?	20µM	nt	i
Cc1snc(S(=O)(=O)/C(C#N)=N/Nc2cccc(C(F)(F)F)c2)c1C#N	?	11.2µM	i	i	i
O=C(O)c1cccc(-c2nc3ccccc3[nH]2)c1	i	i	?	1.4µM	0.35µM
SMILES	Vaccinia Venus	Vaccinia mCherry	FMDV antiviral	LASV entry inh	Marburg entry inh
COc1ccccc1NC(=O)c1ccc(N2CC3CC(C2)c2cccc(=O)n2C3)c(NC(=O)c2ccncc2)c1 (configuration not stated)	nt	nt	i	nt	nt
Nc1c2c(nc3ccccc13)CCCC2	i	i	i	?	?
CCOc1cccc(CC(=O)N2CCc3c([nH]c4ccc(OC)cc34)C2c2ccc(F)cc2)c1OCC (configuration not stated)	i	i	i	?	i
COc1ccccc1-c1cc2c(c(OC)c1)OCCN(CCC(C)c1ccc(C)o1)C2 (configuration not stated)	i	i	i	nt	nt
CCC(=O)Nc1cc2nn(-c3ccc(C)cc3)nc2cc1C	i	i	6.31µM	?	?
CCCCCCCCCCCCCCCCCCNc1ccn(C2OC(COP(=O)(O)OCC3OC(n4cc(F)c(=O)[nH]c4=O)CC3O)C(O)C2O)c(=O)n1 (configuration not stated)	?	0.32µM	i	?	?
CCCC[C@@H]1Cc2[nH][nH]c(=O)c2[C@H](c2ccc3ccccc3c2)O1	i	i	i	nt	nt
CN(C)C(=O)[C@@H]1C[C@@H](Sc2nc3ccccc3[nH]2)CN1Cc1ccnc2ccccc12	i	i	i	nt	nt
COC(=O)[C@@]1(Cc2ccccc2)[C@@H]2C(=CC(=O)[C@H]2CC(=O)C(=O)N(C)C)CN1C(=O)c1ccccc1	?	?	14µM	?	21µM
O=C(c1cccs1)N1C[C@H](O)[C@H](n2cc(C3CC3)nn2)C[C@@H]1c1ccc(Cl)cc1	nt	nt	nt	i	nt
CCCN1C=CC(=C2C(=O)c3ccccc3C2=O)C=C1	nt	nt	1µM	0.206µM	0.206µM
CCN(C(=O)c1ccco1)c1nc(CC(=O)Nc2ccc(Cl)cc2)cs1	i	i	i	i	i
CC1(C)CC(NC(=O)C2CCN(S(=O)(=O)c3ccc(Cl)c(C(F)(F)F)c3)CC2)CC(C)(C)N1	nt	nt	i	nt	nt
O=C(C#Cc1ccccc1)Nc1cccc(F)c1	?	3.55µM	i	11.2µM	?
O=C(Nc1cccc(-c2csc(Nc3cccc(C(F)(F)F)c3)n2)c1)c1cc([N+](=O)[O-])cc(C(F)(F)F)c1	i	?	39.8µM	nt	nt
Cc1oc(-c2ccccc2NC(=O)c2ccsc2)nc1CN(C)CC1CC=CCC1 (configuration not stated)	i	i	i	nt	nt
CCN1C(=O)[C@H]2[C@H]3[C@H](O)[C@H](O)C/C(=N\NC(=O)OCc4ccccc4)[C@@H]3CC[C@H]2C1=O	nt	nt	nt	nt	i
CC1CCN(S(=O)(=O)c2cccc(C(=O)NCC3CCCO3)c2)CC1 (configuration not stated)	i	i	i	6.3µM	i
COc1ccc2c(c1)[C@H](C=Cc1ccccc1)[C@@H]([C@H](O)CO)O2	nt	nt	nt	nt	i
O=C(Nc1ccc(S(=O)(=O)N2CCOCC2)cc1)C1CCN(S(=O)(=O)c2ccccc2)CC1	i	i	i	i	i
CO[C@H]1[C@H](NC(=O)c2ccncc2)c2ccccc2C12CCN(C(=O)c1ccoc1)CC2	i	i	i	nt	nt
O=C(O)c1ccc(-[n+]2c(-c3ccccc3)cc(-c3ccccc3)cc2-c2ccccc2)cc1	i	i	i	nt	nt
CN(C)CCCN(C(=O)c1ccc(S(=O)(=O)N2CCc3ccccc3C2)cc1)c1nc2ccc(F)cc2s1	15.8µM	12.6µM	i	?	?
CCCC[n+]1ccn(C2=C([O-])c3ccccc3C(=O)/C2=N\S(=O)(=O)c2ccccc2)c1	?	?	22µM	?	?
COCC(=O)Nc1cc(C(=O)N[C@H]2CCCCNC2=O)c2c(c1)nc(-c1ccncc1)n2C	i	i	i	nt	nt
SMILES	Vaccinia Venus	Vaccinia mCherry	FMDV antiviral	LASV entry inh	Marburg entry inh
COc1ccc(CCNC(=O)c2cc3c(=O)n4ccccc4nc3n(CCCN3CCOCC3)c2=N)cc1	nt	nt	i	nt	nt
CC1(C(=O)Nc2ccc3[nH]ncc3c2)CCN1C(=O)Cc1ccc(-c2ccccc2)cc1 (configuration not stated)	i	i	40µM	nt	nt
O=C(NCC1Cc2cc(-c3cnc4ccccc4c3)cc(F)c2O1)c1cnsn1 (configuration not stated)	?	?	i	nt	nt
CCn1cc(C(=O)NCc2cccc(F)c2)c(=O)c2cc(F)c(N3CCN(C(=O)c4ccco4)CC3)cc21	?	nt	16µM	?	?
C=CC(=O)NC(NC(=O)C=C)c1ccccc1F	?	7.94µM	i	i	i
COc1ccccc1-c1sc2cc3c(cc2c1-c1ccc(OCCN2CCCCC2)cc1)OCO3	11.2µM	28.2µM	?	nt	nt
O=c1[nH]ccc2c(S(=O)(=O)N3CCCNCC3)cccc12	nt	nt	i	nt	nt
O=C(NCCCN1CCOCC1)c1cnn(-c2ncc3c(n2)-c2ccccc2CC3)c1C1CC1	i	i	i	nt	nt
